# aSyn 5UTR act – Activators working through SNCA 5'UTR binding (MLPCN); alpha-synuclein 5'UTR reporter, activators screen; AID 1814; activity score, % (tested at 7.5 µM), hits read low; actives 7.1% (n = 300,000); in the data active means activity score below about -60%
# A number is an active result; 0 = inactive. These entries were drawn from the full list.
SMILES,aSyn 5UTR act
CCc1cccc(NC(=O)c2sc3nc4n(c(=O)c3c2C)CCC4)c1,-137
O=C(COc1ccc2ccccc2c1)N1CCCC1,-68
O=C(CC(=O)c1ccccc1)Nc1ccccc1,-110
Cc1ccc(C(=O)CNc2ccc(C)c(Cl)c2)cc1,-68.4
Cc1cc(C)n2ncc(C(=O)Nc3ccc(Cl)c(Cl)c3)c2n1,-106
CCc1ccc(NC(=O)C(=S)NC2CCCCC2)cc1,-177
Cc1cccc(-c2nsc(SCC(=O)Nc3ccc4c(c3)OCO4)n2)c1,-96.2
CC(=O)Nc1cccc(NC(=O)COc2ccccc2C)c1,-77
C/C(=C\C(=O)c1ccccc1)Nc1ccc(O)cc1,-102.2
O=c1c(-c2cnn(-c3ccccc3)c2)coc2cc(O)ccc12,-156
CN(C)c1ncc(C2=C(Cl)C(=O)C(N3CCCC3)=C(Cl)C2=O)s1,-70
CCn1c(O)c(N=Nc2ccc3ccccc3n2)c2ccccc21,-143.1
CCN1CCN(Cc2ccc(NC(=O)c3ccc(C)c(NC(=O)c4ccno4)c3)cc2C(F)(F)F)CC1,0
CC(C)(C)c1ccc(CN2C3=NCCCN3c3ccccc32)cc1,-62
O=C1c2ccccc2C(=O)N1CCCOc1ccccc1,-62
O=C(NN1CCCCC1)c1cccc(COc2ccc(Cl)cc2)c1,-167
COc1ccc(OC(=O)c2cnn(-c3ccccc3)c2C)cc1,-222.5
COCCn1c(C)cc(C2=NNC(=Nc3ccccc3)SC2)c1C,-79
Cc1nn(C)cc1CNC(=O)Nc1cccc(Cl)c1,-169
COc1ccc(C(=O)NC(=S)Nc2ccccc2F)cc1,-199
COc1ccc(-c2noc(-c3ccc(Cl)cc3[N+](=O)[O-])n2)cc1OC,-118.4
Cc1ccccc1SCCNC(=O)CCc1ccccc1,-64
COc1ccc(-c2coc3cc4oc(=O)cc(-c5ccccc5)c4cc23)cc1F,0
Cc1ccc(CSC2=Nc3ccccc3C3=NC(CC(=O)NCc4ccco4)C(=O)N23)cc1 (stereo not drawn),-73
Nc1nnc(SCC(=O)c2ccc3ccccc3c2)s1,-134.7
SMILES,aSyn 5UTR act
O=C(NCc1ccccc1)c1cc(-c2ccco2)on1,-97
O=C(c1cc(-c2ccco2)on1)N1CCCc2ccccc21,-69
Nc1nc(-c2ccccc2)nc2sc3c(c12)CCCC3,-139
Cc1ccc(C(=O)CSc2nnc(-c3ccco3)n2Cc2ccccc2)cc1,-96.8
O=C(Nc1ccc(Cl)c(Cl)c1)c1ccc(Cl)c(Cl)c1,-102
CC1CCN(C(=O)c2ccc3c(Cl)c4c(nc3c2)CCCC4)CC1,-71
COc1cc(/C=C2/C(=O)N(C)C(=S)N2C)ccc1OCc1cccc(F)c1,-156
CCOc1ccc(NC(=O)N2CCC(c3nc4ccccc4[nH]3)CC2)cc1,-71
O=C(c1cc(-c2ccc3c(c2)OCO3)on1)N1CCCCC1,0
Cc1ccc2oc(=O)n(CCCOc3ccccc3)c2c1,-69
Nc1c2c(nc3sc4c(c13)CCCC4)CCCCCC2,-82
Cc1ccc(C=Nc2ccccc2C(=O)Nc2ccccc2)cc1,-77.2
Cn1ccnc1SCC(=O)N1CCc2ccccc21,-68.9
Cc1ccc(OCc2cn3cccnc3n2)cc1,-62
COc1ccc(NC(=S)N/C(=N/CS(=O)(=O)c2ccccc2)c2ccccc2)cc1,-90
CC(=O)N1CCOc2ccc(S(=O)(=O)N3CCCCC3)cc21,-250.3
C=CCNC(=O)COc1ccc(Br)cc1Cl,-102.8
Cc1cc2oc(=O)cc(CN3CCC(C)CC3)c2cc1C,-82
CCOC(=O)c1ccc(-c2ccc(/C=N/NC(=O)CN(c3ccccc3Cl)S(C)(=O)=O)o2)cc1,-153
O=C(NCCc1ccccn1)c1cc2ccccc2o1,-102
COC(=O)c1sc(NC(=O)/C=C/c2ccc(C)cc2)nc1C,-71
BrC(=C\c1ccccc1)/C=N/N1CCN(c2ccccn2)CC1,-70
Cc1ccn2cc(-c3ccc(Br)cc3)nc2c1,0
O=C(CNC(=O)c1sc2ccccc2c1Cl)NC1CC1,-118.3
Cc1ccc(NCCC(=O)c2ccccc2)cc1Cl,-133.9
SMILES,aSyn 5UTR act
Nc1nc(CCOc2ccc(F)cc2)cs1,-112
O=C(Nc1ccccc1O)c1ccc([N+](=O)[O-])cc1,-70
O=C(CN1C(=O)c2ccccc2S1(=O)=O)c1ccc2c(c1)OCCO2,0
O=C(NCCC1=CCCCC1)c1cnsn1,-65
O=C(Nc1cccc(C(=O)Nc2ccc(Br)cc2)c1)c1ccccc1,-111
COc1cccc(CSc2nc3ccccc3[nH]2)c1,-144
Cc1nc2cc(NC(=O)N3c4ccccc4CC3C)ccc2o1 (stereo not drawn),-103.5
Cc1ccc(NC(=O)CCC(=O)c2cccs2)c(Br)c1,-78.7
CSCCC(=O)Nc1ccc(C(C)=O)cc1,-143.4
CCSc1nnc2c(n1)[nH]c1c(C)cccc12,-208.0
Cc1ccc(C(=O)Nc2ccc(C(F)(F)F)n(C)c2=O)cc1,-145
O=C(/C=C/c1ccc(Cl)c(Cl)c1)Nc1cccnc1,-101.5
COc1ccc2nc3sc(C(=O)NCCCN4CCc5ccccc5C4)cc3cc2c1,-84
O=C(Cn1cnc2ccccc2c1=O)c1ccc2ccccc2c1,-140.2
CSc1nccc(N/N=C/c2ccccc2)n1,-157.7
O=C(Nc1nc2ccccc2[nH]1)C1CCCC1,-80
O=C(/C=C/c1ccc(O)c(O)c1)NC(=O)c1ccccc1O,-145
Cc1ccc(C(=O)N/C(N)=N/c2nc3ccccc3o2)cc1,-114
CC(C)(C)c1csc(NC(=O)c2cccs2)n1,-84
Cc1ccc(-n2ncc3c(SCC(=O)NNC(=O)c4ccco4)ncnc32)cc1,-105.6
COc1cccc(/C=C2\Oc3ccc(O)cc3C2=O)c1O,0
CCOc1ccc(C(=O)Nc2nc(C)c(C(=O)OC)s2)cc1,-97
O=C(Nc1nc(=O)c2ccccc2s1)c1ccc(F)cc1,-264
Fc1cccc(Nc2cc(-n3cccn3)ncn2)c1,-147.5
CCCCC(=O)Nc1ccc(C(=O)Nc2ccc(OC)cc2[N+](=O)[O-])cc1,0
SMILES,aSyn 5UTR act
Nc1nc(Nc2ccc(Cl)cc2)nc(NCc2ccco2)c1[N+](=O)[O-],-74.6
CNc1cc(CSc2ccc(Cl)cc2)nc(C)n1,-118.1
O=C(Nc1nc2ccccc2s1)C1CCN(S(=O)(=O)c2cc([N+](=O)[O-])ccc2Cl)CC1,-81
COc1ccccc1-c1ccc(SCc2ccccc2)nn1,-139.5
Cc1cc(/C=C(\C#N)C(=O)Nc2ccccc2F)c(C)[nH]1,-128.8
Cc1ccc(-c2cc(C(=O)NCc3ccccn3)c3ccccc3n2)cc1C,-124
COc1ccc(NC(=O)c2coc3ccccc23)cc1OC,-122.0
COc1ccc(C(=O)Nc2cc(Cl)ccc2OC(=O)c2ccc(OC)cc2)cc1,-158
CCOC(=O)Nc1ccc(C(=O)/C=C/c2ccccc2)cc1,-69
CCCCn1cnc2c(cnn2-c2ccc(Cl)cc2)c1=O,-109
Cc1cc(C)nc(Nc2n[nH]c(-c3ccc(N)cc3)n2)n1,-140
CC1CCCCN1C(=O)COC(=O)c1n[nH]c2ccccc12 (stereo not drawn),-73
CC(=O)c1ccccc1OC(=O)c1ccc(-c2ccccc2)cc1,-78
Nc1c(-c2ccc(Cl)cc2)cnn1-c1ccccc1,-180
CN=Cc1nc(-c2ccccc2)oc1O,-97
c1ccc(-c2nc3ccccc3s2)nc1,-87
CC(=O)c1ccc(NC(=S)NCc2ccco2)cc1,-67
Cc1ccc(S(=O)(=O)Nc2cccc(-c3ccc(N4CCCCCC4)nn3)c2)cc1,-125
O=C(/C=C\c1ccco1)c1ccc(NC(=O)c2ccco2)cc1,-143
COCCn1c(C)cc(C(=O)CSc2nc3ccccc3s2)c1C,0
CCOC(=O)C1CCN(C(=O)c2cc(COc3ccc(OC)c4ccccc34)on2)CC1,-124.1
CCCC(=O)Nc1sc(C(=O)Nc2cccc(N)c2)c(C)c1C(=O)OC,-83.8

# Bioassay records: PubChem, Broad Institute
